Assay results taken from the supplement of paper PMC11732987, “Enantioselective OTUD7B fragment discovery through chemoproteomics screening and high-throughput optimisation” (Communications Chemistry, 2025).

What was measured:
Experiment in all cases: log2 ratio of Biotin-Ahx-Ub-VS probe labelling (fragment/DMSO); higher = less target engagement (more negative = stronger competition), active = hit call of the paper (q ≤ 0.05, log2 ratio ≤ -1)
Conditions in all cases: compound concentration: 200 uM; treatment time: 3 h
USP34 = USP34 (UniProt Q70CQ2)
Chain of USP34 (Q70CQ2 whole entry, the tested form may be a part): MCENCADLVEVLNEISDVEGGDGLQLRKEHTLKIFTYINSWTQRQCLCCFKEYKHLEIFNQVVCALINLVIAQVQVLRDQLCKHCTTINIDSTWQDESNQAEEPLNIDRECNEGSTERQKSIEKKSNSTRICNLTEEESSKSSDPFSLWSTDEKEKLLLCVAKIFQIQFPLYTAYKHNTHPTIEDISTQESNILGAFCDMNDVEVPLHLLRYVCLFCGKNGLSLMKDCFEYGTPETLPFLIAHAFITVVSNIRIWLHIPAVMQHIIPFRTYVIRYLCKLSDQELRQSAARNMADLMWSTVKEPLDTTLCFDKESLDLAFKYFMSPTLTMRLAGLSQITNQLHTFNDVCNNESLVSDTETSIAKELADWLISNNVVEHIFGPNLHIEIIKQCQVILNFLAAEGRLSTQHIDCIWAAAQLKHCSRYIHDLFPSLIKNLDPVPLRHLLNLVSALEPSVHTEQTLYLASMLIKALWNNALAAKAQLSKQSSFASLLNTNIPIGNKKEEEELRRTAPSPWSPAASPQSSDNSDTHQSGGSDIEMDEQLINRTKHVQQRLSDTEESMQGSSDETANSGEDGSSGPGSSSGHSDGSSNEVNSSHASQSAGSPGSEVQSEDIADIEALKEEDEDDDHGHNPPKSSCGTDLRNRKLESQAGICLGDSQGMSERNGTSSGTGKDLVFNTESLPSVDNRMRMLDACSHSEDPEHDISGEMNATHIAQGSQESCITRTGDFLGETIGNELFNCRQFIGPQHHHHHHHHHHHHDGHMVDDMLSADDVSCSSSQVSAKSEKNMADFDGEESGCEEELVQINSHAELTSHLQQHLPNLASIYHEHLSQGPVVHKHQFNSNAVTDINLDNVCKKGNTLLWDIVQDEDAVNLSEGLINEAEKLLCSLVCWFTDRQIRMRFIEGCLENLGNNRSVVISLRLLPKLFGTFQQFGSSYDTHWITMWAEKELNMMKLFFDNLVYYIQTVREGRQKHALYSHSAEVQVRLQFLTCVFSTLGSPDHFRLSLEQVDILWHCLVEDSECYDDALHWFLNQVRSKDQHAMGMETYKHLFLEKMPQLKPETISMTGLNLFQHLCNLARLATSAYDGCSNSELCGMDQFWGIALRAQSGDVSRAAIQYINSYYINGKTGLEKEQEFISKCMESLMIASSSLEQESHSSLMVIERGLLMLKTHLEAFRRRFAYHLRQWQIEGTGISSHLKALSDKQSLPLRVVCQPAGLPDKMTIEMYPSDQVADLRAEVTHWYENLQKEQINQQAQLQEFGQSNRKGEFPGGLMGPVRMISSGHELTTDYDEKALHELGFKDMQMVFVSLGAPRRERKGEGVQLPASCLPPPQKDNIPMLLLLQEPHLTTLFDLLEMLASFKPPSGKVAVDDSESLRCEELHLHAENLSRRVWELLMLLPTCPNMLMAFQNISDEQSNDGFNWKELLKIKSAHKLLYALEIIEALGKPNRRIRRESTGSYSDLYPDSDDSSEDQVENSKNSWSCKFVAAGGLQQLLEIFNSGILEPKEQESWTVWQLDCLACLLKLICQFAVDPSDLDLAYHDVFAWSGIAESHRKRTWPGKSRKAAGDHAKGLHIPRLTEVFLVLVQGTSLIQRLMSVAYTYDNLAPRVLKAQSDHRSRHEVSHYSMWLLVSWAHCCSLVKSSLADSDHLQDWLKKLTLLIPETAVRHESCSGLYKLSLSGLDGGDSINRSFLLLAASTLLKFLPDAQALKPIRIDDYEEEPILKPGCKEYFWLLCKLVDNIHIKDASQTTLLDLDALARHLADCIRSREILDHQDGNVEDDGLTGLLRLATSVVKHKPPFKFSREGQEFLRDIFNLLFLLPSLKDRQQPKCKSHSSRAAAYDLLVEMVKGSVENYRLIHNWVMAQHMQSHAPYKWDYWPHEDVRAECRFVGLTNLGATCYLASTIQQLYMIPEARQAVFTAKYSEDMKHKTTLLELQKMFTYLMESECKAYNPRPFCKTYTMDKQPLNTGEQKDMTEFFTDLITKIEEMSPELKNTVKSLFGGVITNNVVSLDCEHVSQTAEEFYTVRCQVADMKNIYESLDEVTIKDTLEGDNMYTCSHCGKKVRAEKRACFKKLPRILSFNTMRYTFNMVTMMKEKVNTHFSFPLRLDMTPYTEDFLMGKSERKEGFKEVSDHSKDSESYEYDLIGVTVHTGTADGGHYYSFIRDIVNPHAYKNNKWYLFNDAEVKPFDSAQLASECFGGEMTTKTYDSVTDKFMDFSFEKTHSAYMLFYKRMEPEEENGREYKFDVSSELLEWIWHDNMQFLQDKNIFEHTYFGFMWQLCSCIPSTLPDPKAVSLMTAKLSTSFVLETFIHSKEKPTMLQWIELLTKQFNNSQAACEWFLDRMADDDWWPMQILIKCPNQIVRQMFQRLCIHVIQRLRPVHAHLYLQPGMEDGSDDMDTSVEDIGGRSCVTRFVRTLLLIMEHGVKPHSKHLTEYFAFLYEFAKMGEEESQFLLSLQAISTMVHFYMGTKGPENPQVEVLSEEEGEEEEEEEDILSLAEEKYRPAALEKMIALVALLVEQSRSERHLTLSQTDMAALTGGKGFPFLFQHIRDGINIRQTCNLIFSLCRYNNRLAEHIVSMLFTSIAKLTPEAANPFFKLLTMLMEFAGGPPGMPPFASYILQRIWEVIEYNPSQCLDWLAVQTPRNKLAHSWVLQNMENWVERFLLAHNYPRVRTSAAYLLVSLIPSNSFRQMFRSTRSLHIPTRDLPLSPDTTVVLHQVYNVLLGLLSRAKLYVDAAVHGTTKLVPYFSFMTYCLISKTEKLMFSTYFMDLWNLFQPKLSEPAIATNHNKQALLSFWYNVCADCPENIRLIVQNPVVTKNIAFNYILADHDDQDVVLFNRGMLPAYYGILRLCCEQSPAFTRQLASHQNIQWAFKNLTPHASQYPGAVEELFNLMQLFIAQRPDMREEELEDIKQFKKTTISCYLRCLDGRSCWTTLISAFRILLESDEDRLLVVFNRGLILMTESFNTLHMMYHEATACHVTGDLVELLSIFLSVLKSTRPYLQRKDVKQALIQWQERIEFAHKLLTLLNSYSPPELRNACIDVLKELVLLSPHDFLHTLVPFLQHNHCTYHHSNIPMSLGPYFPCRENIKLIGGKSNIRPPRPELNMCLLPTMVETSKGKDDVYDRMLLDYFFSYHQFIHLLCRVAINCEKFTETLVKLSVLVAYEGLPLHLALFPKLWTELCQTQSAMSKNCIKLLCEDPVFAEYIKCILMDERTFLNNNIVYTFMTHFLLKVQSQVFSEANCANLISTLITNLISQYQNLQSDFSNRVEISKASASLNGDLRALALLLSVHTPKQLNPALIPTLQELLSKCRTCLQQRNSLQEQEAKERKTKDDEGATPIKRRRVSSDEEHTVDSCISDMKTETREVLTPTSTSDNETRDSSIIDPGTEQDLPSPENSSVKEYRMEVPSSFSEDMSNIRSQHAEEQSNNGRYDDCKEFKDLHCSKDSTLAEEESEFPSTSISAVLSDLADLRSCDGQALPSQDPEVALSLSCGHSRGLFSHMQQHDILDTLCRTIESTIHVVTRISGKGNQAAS
How it was run: (§1)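 The table lists average log2 ratios of fragment over vehicle, from an unpaired t-test on global-median-normalised Spectronaut label-free quantities. Proteins with ≥2 unique peptides were used. Samples were HEK293T lysate (495 µg) treated in triplicate with fragment at 200 µM or vehicle for 3 h, then with Biotin-Ahx-Ub-VS (0.5 µM final) for 1 h, with labelled DUBs NeutrAvidin-enriched and run by diaPASEF LC-MS/MS.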

USP36 = biological target: T1, USP36 (UniProt Q9P275)
T1 sequence (whole entry): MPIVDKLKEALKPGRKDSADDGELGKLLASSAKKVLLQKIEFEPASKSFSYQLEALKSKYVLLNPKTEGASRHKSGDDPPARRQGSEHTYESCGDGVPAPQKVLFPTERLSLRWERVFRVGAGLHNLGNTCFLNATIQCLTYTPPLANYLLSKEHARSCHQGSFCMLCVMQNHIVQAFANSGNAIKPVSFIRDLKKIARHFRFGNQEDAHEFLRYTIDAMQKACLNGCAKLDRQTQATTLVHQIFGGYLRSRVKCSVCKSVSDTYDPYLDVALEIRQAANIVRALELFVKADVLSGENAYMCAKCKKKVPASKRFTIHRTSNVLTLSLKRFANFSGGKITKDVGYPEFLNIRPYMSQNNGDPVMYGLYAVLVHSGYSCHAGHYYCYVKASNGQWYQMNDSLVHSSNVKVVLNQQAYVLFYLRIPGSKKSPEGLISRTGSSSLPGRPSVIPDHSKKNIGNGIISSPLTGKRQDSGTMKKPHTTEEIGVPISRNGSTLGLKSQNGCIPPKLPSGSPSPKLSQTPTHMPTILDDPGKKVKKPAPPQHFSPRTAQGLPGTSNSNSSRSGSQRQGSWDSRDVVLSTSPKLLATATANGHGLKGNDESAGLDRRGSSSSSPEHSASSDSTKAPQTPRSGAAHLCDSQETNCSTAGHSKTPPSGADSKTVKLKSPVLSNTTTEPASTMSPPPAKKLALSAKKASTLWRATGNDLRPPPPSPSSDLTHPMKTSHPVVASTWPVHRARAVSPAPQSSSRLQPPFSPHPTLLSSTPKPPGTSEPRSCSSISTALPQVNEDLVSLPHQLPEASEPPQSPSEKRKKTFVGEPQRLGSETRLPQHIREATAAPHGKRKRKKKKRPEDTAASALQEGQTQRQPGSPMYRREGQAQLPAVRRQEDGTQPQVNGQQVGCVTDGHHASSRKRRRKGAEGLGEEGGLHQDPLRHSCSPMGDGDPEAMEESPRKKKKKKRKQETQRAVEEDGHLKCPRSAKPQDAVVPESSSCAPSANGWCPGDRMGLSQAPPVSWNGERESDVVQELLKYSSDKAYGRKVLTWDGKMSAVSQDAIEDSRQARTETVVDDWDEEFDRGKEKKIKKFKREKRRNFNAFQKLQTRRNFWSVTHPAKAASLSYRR
How it was run: as §1

USP38 = biological target: T2, USP38 (UniProt Q8NB14)
T2 sequence (whole entry): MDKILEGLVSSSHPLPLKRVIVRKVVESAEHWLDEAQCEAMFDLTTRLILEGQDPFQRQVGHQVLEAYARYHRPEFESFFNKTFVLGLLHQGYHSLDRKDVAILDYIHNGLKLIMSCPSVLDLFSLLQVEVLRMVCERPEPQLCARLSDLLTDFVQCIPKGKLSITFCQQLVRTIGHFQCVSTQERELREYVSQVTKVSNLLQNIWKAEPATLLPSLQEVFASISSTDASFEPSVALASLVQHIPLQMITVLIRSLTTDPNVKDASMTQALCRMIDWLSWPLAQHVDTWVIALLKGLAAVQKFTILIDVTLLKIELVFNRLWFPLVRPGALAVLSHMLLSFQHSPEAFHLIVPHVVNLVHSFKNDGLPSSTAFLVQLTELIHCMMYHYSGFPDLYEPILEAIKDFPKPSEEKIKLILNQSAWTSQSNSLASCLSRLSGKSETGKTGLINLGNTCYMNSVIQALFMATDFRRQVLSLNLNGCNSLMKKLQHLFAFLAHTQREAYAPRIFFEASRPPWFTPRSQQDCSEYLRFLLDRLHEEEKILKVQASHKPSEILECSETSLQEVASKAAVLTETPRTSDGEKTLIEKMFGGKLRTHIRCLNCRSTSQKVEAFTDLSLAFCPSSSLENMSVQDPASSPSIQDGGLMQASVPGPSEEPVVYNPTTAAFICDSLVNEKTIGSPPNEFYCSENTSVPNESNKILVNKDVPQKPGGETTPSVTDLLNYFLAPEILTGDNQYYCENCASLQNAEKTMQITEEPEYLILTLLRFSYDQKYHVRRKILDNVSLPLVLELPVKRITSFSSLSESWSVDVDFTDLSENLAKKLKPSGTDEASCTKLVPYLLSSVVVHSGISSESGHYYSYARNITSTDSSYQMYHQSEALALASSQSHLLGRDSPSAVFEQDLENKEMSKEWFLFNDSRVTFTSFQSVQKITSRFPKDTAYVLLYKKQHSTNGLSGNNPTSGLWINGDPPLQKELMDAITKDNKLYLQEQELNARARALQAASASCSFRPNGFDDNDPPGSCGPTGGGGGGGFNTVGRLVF
How it was run: as §1

USP39 = biological target: T3, USP39 (UniProt Q53GS9)
T3 sequence (whole entry): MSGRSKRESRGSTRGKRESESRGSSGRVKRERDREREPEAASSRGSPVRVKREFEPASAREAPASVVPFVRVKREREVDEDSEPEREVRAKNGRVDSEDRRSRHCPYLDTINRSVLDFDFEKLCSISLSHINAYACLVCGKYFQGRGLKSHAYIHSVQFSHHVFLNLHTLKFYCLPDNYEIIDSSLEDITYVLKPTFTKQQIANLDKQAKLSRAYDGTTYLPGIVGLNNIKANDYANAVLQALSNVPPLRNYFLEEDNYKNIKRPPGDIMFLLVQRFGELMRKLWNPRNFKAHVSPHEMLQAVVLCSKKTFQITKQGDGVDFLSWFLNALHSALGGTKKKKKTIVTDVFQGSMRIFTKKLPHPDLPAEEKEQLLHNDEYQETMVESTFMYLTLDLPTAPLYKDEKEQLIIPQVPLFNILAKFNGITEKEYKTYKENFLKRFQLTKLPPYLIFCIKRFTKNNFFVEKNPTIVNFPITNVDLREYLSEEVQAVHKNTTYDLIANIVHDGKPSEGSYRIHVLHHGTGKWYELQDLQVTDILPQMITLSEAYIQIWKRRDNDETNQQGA
How it was run: as §1

USP4 = biological target: T4, USP4 (UniProt Q13107)
T4 sequence (whole entry): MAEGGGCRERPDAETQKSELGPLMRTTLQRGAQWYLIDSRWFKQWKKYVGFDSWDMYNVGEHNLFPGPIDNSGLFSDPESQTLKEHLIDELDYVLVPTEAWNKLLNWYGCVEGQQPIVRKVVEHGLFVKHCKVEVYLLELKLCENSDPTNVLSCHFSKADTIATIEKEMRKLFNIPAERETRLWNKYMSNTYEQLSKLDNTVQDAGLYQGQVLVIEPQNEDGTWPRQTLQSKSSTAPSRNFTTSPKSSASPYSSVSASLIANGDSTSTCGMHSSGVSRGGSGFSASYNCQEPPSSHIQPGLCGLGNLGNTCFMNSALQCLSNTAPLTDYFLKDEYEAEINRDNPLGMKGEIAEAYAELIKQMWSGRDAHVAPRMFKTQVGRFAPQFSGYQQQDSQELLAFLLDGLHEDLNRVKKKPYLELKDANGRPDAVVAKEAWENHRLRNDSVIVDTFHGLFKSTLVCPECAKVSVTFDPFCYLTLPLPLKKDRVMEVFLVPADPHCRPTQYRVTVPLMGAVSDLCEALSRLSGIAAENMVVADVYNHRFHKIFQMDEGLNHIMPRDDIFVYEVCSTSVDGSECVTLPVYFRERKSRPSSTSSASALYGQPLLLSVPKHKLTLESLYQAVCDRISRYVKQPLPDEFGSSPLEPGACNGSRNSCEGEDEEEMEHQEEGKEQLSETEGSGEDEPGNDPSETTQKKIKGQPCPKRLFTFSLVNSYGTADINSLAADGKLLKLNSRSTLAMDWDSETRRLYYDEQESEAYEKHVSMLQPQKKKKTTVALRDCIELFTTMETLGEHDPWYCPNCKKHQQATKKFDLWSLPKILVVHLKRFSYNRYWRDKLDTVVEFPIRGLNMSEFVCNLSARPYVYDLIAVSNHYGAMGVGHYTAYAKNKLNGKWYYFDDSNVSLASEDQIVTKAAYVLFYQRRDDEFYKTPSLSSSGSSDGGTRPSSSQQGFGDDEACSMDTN
How it was run: as §1

Measured: log2 ratio of Biotin-Ahx-Ub-VS probe labelling

O=C(CCl)N1CCCC1c1ccsc1 (stereo not given)
inactive: USP34 -0.191 | USP36 -0.111 | USP38 -0.0937 | USP39 -0.0825 | USP4 -0.821
